# Myeloid diff 2: promotes myeloid progenitor differentiation; calls only at 10 µM; ER-HoxA9 myeloid progenitors, lysozyme-GFP differentiation, flow cytometry; 360,000 tested, 1% active; AID 624256;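 active = normalized GFP-positive differentiation at or above the plate's own cutoff, the solvent-only control mean plus 3 SD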;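 note: cells exposed to compound for four days before flow analysis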
# HNF4A DNA FP: change in binding of human HNF4 alpha to DNA; P41235; HNF4a-FITC DNA binding, fluorescence polarization, 1 h; activity change, % at 10 µM; 360,000 tested, 0.3% active; in the data active = activity change above about 30%, passing the limit was not always enough
# Target sequence (P41235 whole entry, looked up): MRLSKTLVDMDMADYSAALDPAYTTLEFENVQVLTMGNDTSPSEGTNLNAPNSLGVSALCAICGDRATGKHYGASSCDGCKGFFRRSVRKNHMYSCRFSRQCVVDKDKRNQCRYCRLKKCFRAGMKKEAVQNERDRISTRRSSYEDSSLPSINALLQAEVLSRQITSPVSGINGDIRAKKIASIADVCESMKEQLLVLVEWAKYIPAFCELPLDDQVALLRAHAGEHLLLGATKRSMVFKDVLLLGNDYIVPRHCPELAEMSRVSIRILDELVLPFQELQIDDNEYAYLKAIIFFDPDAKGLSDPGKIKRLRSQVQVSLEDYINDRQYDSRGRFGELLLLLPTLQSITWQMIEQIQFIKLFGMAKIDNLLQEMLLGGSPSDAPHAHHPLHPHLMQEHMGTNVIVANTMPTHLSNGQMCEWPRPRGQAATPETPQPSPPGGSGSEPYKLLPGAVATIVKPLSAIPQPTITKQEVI
# TPT1 inh: inhibitors of Candida albicans tRNA 2'-phosphotransferase TPT1; recombinant caTPT1, FP RNA substrate dephosphorylation; inhibition, % at 5 µM; 300,000 tested, 0.81% active; AID 1962;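 active = inhibition above the mean of all tested compounds plus 3 SD, set per screening campaign, cut at about 24% in these data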
# Rpn11 block: blocks the human proteasome subunit Rpn11; O00487; human 26S proteasome, Ub4-pepOG fluorescence polarization; 20S core pre-blocked with epoxomicin; inhibition, % at 20 µM; 360,000 tested, 0.59% active; AID 588493;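 active = inhibition at 20 µM, scaled to each plate's controls, above about 33%, limit read from the data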
# Myeloid diff: myeloid differentiation induction; shares compounds with Myeloid diff 2; ER-HoxA9 myeloid progenitors, GFP/Mac1 double-positive flow; calls only; 2,300 tested, 2% active; AID 651706;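 active = share of green or green-and-red cells above 9 and 9% in run 1 or 4 and 3% in run 2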
# GFP autofluor: compound fluorescence in myeloid differentiation counter-screen. shares compounds with Myeloid diff 2. 2,300 tested, 7.4% active. fluorescence response, % (test concentration not listed). ER-HoxA9 myeloid progenitors, no estrogen, GFP autofluorescence flow cytometry; vehicle wells 0%, positive control 100%. AID 651707;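 active = over 5% cells positive for green fluorescent reporter, or over 2% positive for both it and APC stain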
# Hits are given with their value; – = inactive; · = not tested or not shown; + = active, no number. In the library only some 2.1% were active in any assay of this set; here they are far more common.
SMILES,Myeloid diff 2,HNF4A DNA FP,TPT1 inh,Rpn11 block,Myeloid diff,GFP autofluor
Cc1noc(C)c1C(=O)N1CCN(S(=O)(=O)c2cccc(Cl)c2Cl)CC1,–,–,–,–,·,·
COCCNc1nc2c(-c3cccc(C(F)(F)F)c3)nnn2c2ccccc12,–,–,–,–,·,·
CCOC(=O)N1CCN(C(=O)/C(=C/c2cccs2)NC(=O)c2cccs2)CC1,–,–,–,–,·,·
Cc1ccc(-c2csc(NC(=O)/C=C/c3cccs3)n2)cc1C,–,–,–,–,–,–
O=C(NCCCC1CCCC1)C1CCC(=O)N(Cc2cccc(C(F)(F)F)c2)C1 (stereo not given),+,–,·,–,–,–
O=C(O)CCCN1C(=O)/C(=C\c2ccco2)SC1=S,–,–,·,–,·,·
O=c1[nH]c2ccccc2n2c(C(F)(F)F)nnc12,+,–,–,–,–,5.7
COc1cccc(-c2nnc3n2N=C(c2cc(OC)ccc2OC)CS3)c1,+,–,–,–,–,10.6
Cn1c(=O)c2c(nc(NCc3ccco3)n2C)n(C)c1=O,–,–,–,–,·,·
CCOc1ccccc1C(C(=O)NCCOC)N(CCOC)C(=O)Cn1nnc2ccccc21 (stereo not given),–,–,–,–,–,–
CCN1CCN(c2ccc(S(=O)(=O)N3CCCCC3)cc2NC(=O)c2ccc([N+](=O)[O-])o2)CC1,–,–,–,–,–,–
COc1ccc(-n2c(O)c(C=Nc3ccccc3)c3ccccc3c2=O)cc1,·,–,–,–,·,·
O=C(c1ccco1)N1CC2(CC(c3ccc(Cl)cc3)=NO2)CN1Cc1ccc(Br)cc1 (stereo not given),–,–,·,–,–,–
Cn1c(NCc2cccnc2)nc2cc(-c3cccc(C(=O)NCCO)c3)sc2c1=O,+,–,·,–,–,–
CN1OC[C@@H]2CN(C(=O)CCc3ccccc3)[C@H](c3cccc(Oc4ccccc4)c3)C[C@@H]21,–,–,·,–,–,–
Cc1c(N=C2NN=C(c3c[nH]c4ccccc34)CS2)c(=O)n(-c2ccccc2)n1C,+,–,–,–,–,–
CC1Cc2ccccc2N1C(=O)c1ccnc(C(C)(C)C)c1 (stereo not given),+,–,–,–,–,–
Cc1c(C(=O)N2CCN(c3ccc(F)cc3)CC2)sc2ncnc(N3CCN(c4ccccn4)CC3)c12,–,–,–,–,·,·
COc1cccc(NC(=O)C2CC(=O)N(C)C(=Nc3cccc(F)c3)S2)c1 (stereo not given),–,–,–,–,–,–
CCCCn1c(SCC(=O)N2CCC(C)CC2)nc2cc(S(N)(=O)=O)ccc21,+,–,–,–,–,–
Cn1c(Cc2ccccc2)nnc1SCC(=O)Nc1ccccc1N1CCOCC1,–,–,–,–,–,–
C[C@H](CO)N1C[C@H](C)[C@H](CN(C)C(=O)Nc2ccc(C(F)(F)F)cc2)Oc2ncc(Br)cc2C1=O,–,–,·,–,·,·
CCOc1c(Nc2ccccc2O)c(=O)c1=O,–,–,–,–,·,·
Cc1nn(-c2ncc(C(F)(F)F)cc2Cl)c(=O)n1-c1ccccc1F,–,–,–,–,·,·
CCN(C(=O)Cn1nnc(-c2ccccc2)n1)C1CCS(=O)(=O)C1 (stereo not given),–,–,–,–,·,·
SMILES,Myeloid diff 2,HNF4A DNA FP,TPT1 inh,Rpn11 block,Myeloid diff,GFP autofluor
COc1ccc(CC(=O)Nc2nc(-c3cc(OC)ccc3OC)cs2)cc1,–,–,–,–,·,·
FC(F)(F)c1cccc(Cn2nnnc2-c2cccc(C(F)(F)F)c2)c1,–,–,–,–,·,·
Clc1nc(NC2CCCCC2)c2cn[nH]c2n1,–,–,·,–,·,·
CCN(CC)S(=O)(=O)c1cc(NC(=O)C2CCN(c3ncnc4sc(C)c(C)c34)CC2)ccc1Cl,+,–,–,–,–,–
CCCSC1=C(C#N)C(c2cc(OC)ccc2OC)CC(=O)N1 (stereo not given),–,–,–,–,–,–
O=C(/C=C/c1ccccc1)C1C(=O)c2ccccc2C1=O,–,–,–,–,·,·
C/C(=N/NC(=O)CN(c1ccccc1)S(=O)(=O)c1ccccc1)c1ccccc1O,–,–,–,–,–,–
COc1ccccc1C1CC(c2ccc(Br)cc2)=NN1C(=O)c1cccnc1 (stereo not given),–,–,–,–,–,–
C/C(=C/c1ccccc1)C(=O)N1CCC(C)CC1,–,–,–,–,–,–
CC1CCN(CCCNC(=O)c2cc3c(=O)n(C)c4ccccc4c3n2C)CC1,–,–,–,–,–,–
Cc1cc(=O)oc2cc(OCc3ccc(S(=O)(=O)N4CCOCC4)cc3)ccc12,+,–,–,–,–,–
Cc1ccc(S(=O)(=O)N2C[C@@H]3CCCC[C@@H]3[C@@H](C)[C@H]2c2cn(Cc3ccccc3)c3ncccc23)cc1,–,–,·,–,–,–
COc1ccc(C(=O)Cn2cc[n+](C)c2)cc1,+,–,–,–,–,–
C[C@@H]1CC=C[C@H]2[C@H]1C(=O)N(Cc1ccccc1)[C@H]2c1ccc(-c2ccc(F)cc2)cc1F,–,–,–,–,–,–
CC(=O)N1/C(=C/c2ccc(N(C)C)cc2)C(=O)c2ccccc21,·,–,·,–,·,·
Cn1cnnc1Sc1nc2ccccc2nc1NS(=O)(=O)c1ccccc1,–,–,–,–,–,–
CCN(CC)C(=O)CSc1nnc([C@@H](NC(=O)OC(C)(C)C)C(C)C)o1,–,–,–,–,–,–
CC(=O)Nc1cccc(OCC(=O)NC(C)c2ccc3ccccc3c2)c1 (stereo not given),–,–,–,–,·,·
Cc1cccc(C)c1NC(=O)C(c1cccc2ccccc12)n1c(=O)c(-c2cc3ccccc3[nH]2)nc2ccccc21 (stereo not given),–,–,·,·,·,·
COc1ccc2c(c1OC)C(=O)N(c1ccc3c(c1)CCC3)C2=O,–,–,–,–,–,–
Cn1nccc1-c1coc2c(C(=O)NCc3ccccc3)cccc12,–,–,·,–,·,·
C[C@@H]1CC=C[C@H]2[C@H]1C(=O)N(Cc1ccccc1)[C@H]2c1ccc(-c2ccoc2)cc1F,–,–,–,–,·,·
O=C(O)CN(c1ccccn1)S(=O)(=O)c1ccc(Cl)cc1,+,–,–,–,–,–
COc1ccc2oc(C(=O)N(C)Cc3ccc4c(c3)OCCO4)c(C)c2c1,–,–,–,–,·,·
O=C(O)CN1C(=O)/C(=C/c2ccc(SCc3ccccc3)o2)SC1=S,–,–,·,·,–,–
CC1=NN(c2ccccc2)C(=O)C1C=Nc1ccccc1O (stereo not given),+,–,–,–,–,–
CC(C)(C)c1ccc(S(=O)(=O)NCCOCC(F)(F)C(F)F)cc1,+,–,–,–,–,–
CCN(CC)c1ccc(C(=O)NNC(=O)Cn2c(=O)cnc3ccccc32)cc1,–,–,·,–,·,·
CCCCn1c(N)c(N(CC(C)C)C(=O)Cc2ccc(S(=O)(=O)N3CCOCC3)s2)c(=O)[nH]c1=O,+,–,·,–,+,–
COc1ccc(-c2csc(NC3CCCCC3)n2)c(OC)c1,+,–,–,–,–,–
